From PubChem BioAssay AID1558 (National Center for Advancing Translational Sciences (NCATS), 2009)
Records with an inconclusive call do not appear. Entries that show only a call come without a potency. Some compounds were tested as several samples or in several runs, with calls that do not always agree. Active and inactive are the calls of the source. The call rests on the fitted dose curve; in most records, active means well fitted inhibition curve with a large enough effect; inconclusive means small, poorly fitted or top-dose-only effect; inactive means flat fitted curve, though single readings scatter.

Molecular target: Microtubule-associated protein tau (Homo sapiens) (UniProt P10636)
Assay: Confirmation Concentration-Response Assay for Inhibitors of Tau Fibril Formation, Thioflavin T Binding
Conditions: recombinant tau K18 P301L (four-repeat tau fragment) heparin fibrillization, ThT fluorescence; series mostly up to 100 µM
Excerpt: NIH Molecular Libraries Probe Production Network [MLPCN] NIH Chemical Genomics Center [NCGC] MLPCN Grant: X01 MH083262-01 Assay Provider: Carlo Ballatore, University of Pennsylvania NCGC Assay Overview: The microtubule-associated protein tau is an abundant protein in the axons of neurons that stabilizes microtubules. With its ability to modulate microtubule dynamics, tau contributes directly or indirectly, to key structural and regulatory cellular functions. Particularly important is the influence tau exerts on axonal transport, which allows signaling molecules, trophic factors and other essential cellular constituents to travel along the axons. Under pathological conditions, tau becomes sequestered into insoluble aggregates called neurofibrillary tangles. This phenomenon is believed to have pathological consequences by promoting axonal transport deficits that ultimately lead to synaptic dysfunction and neuronal loss. To identify inhibitors of tau aggregation, a heparin-induced tau fibril formation assay was used that employed a recombinantly expressed fragment of tau, K18 (Q242-E372), bearing a P301L mutation (Gustke et al. 1994; Hong et al. 1998). This assay monitors tau fibrillization by Thioflavin T (ThT) fluorescence. Gustke, N., B. Trinczek, et al. (1994). "Domains of tau protein and interactions with microtubules." Biochemistry 33(32): 9511-22. Hong, M., V. Zhukareva, et al. (1998). "Mutation-specific functional impairments in distinct tau isoforms of hereditary FTDP-17." Science 282(5395): 1914-7. Li, W. and V. M. Lee (2006). "Characterization of two VQIXXK motifs for tau fibrillization in vitro." Biochemistry 45(51): 15692-701. von Bergen, M., S. Barghorn, et al. (2001). "Mutations of tau protein in frontotemporal dementia promote aggregation of paired helical filaments by enhancing local beta-structure." J Biol Chem 276(51): 48165-74.
For screening, 2 uL/well human K18 P301L (15 uM unlabeled and 0.24 uM Alexa 594-labeled tau, final concentrations) in reagent buffer (100 mM sodium acetate pH 7) was dispensed into black solid 1536-well plates (Grenier) using a solenoid-based dispenser. Following transfer of 23 nL compound or DMSO vehicle by a pin tool, 2 uL/well heparin (20 uM final concentration) in reagent buffer was added and the plate centrifuged 15 s at 1000 RPM. Plates were incubated 6 hr at 37 C and then 1 uL/well ThT (30 uM final concentration) was added. After a 1 hr ambient incubation, the plates were read by an Envision (Perkin Elmer) to monitor ThT fluorescence (450/8 nm excitation and 510/23 nm emission). Keywords: NIH Roadmap, MLPCN, MLI, MLSMR, NCGC, qHTS, tau, tauopathies, Alzheimer's disease, fibril, neurodegeneration, aggregation

Chain of Microtubule-associated protein tau (Homo sapiens) (P10636 561-689 P618L limits assumed): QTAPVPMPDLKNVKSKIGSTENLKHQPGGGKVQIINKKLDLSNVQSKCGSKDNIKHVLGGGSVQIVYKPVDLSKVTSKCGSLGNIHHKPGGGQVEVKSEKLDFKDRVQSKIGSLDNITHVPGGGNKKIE

| SMILES | Potency |
| --- | --- |
| CCOC(=O)c1nn(-c2cccc(C(F)(F)F)c2)c(=O)c2c(N)scc12 | 0.891 µM (active) |
| COc1cccc(/C=C2/SC(=S)N(CC(=O)Nc3nnc(C)s3)C2=O)c1 | inactive |
| O=C(Cc1ccccc1)Nc1sc2c(c1C(=O)Nc1ccc(Cl)cc1)CCOC2 | inactive |
| CCOC(=O)c1c(N)sc2c1CCOC2 | inactive |
| COC(=O)c1c(NC(=O)CCCOc2ccc(C)cc2)sc2c1C(C(=O)OC)CC2 (stereo not given) | 3.55 µM (active) |
| CC(=O)Nc1sc(C)c2cnn(-c3ccccc3)c(=O)c12 | inactive |
| COc1ccc(Cl)cc1NC(=O)c1c(NCc2sccc2C)sc2c1CCCC2 | 1 µM (active) |
| CCN(CC)C(=O)c1nn(-c2ccc(OC)cc2)c(=O)c2c(N)scc12 | 10 µM (active) |
| O=S(=O)(c1ccc(N=C2NN=C(c3cc(F)ccc3F)CS2)cc1)N1CCOCC1 | 4.47 µM (active) |
| O=C(Cc1ccccc1)Nc1sc2c(c1C(=O)Nc1ccc(Br)cc1)CCCC2 | inactive |
| NC[C@@H](O)c1ccc(O)c(O)c1 | inactive |
| COc1cccc(/C=C2/SC(=S)N(CC(=O)Nc3nccs3)C2=O)c1 | inactive |
| O=C(Cc1ccccc1)Nc1sc2c(c1C(=O)Nc1ccc(Cl)cc1)CCCC2 | 1 µM (active) and inactive |
| COc1ccc(NC(=O)Cn2cc(S(=O)(=O)N3CCN(c4ccccc4F)CC3)c3ccccc3c2=O)cc1Cl | inactive |
| Oc1ccccc1CNc1cccc2cccnc12 | 39.8 µM (active) |
| COC(=O)C1CCc2sc(N)c(C(=O)OCc3ccccc3)c21 (stereo not given) | inactive |
| CN(c1ccccc1)S(=O)(=O)c1nnc(NC(=O)C2CCCCC2)s1 | 22.4 µM (active) |
| Cc1ccc(NC(=O)c2c(NC(=O)Cc3ccccc3)sc3c2CCCC3)cc1 | inactive |
| O=S(=O)(c1ccc(NC(=S)N/N=C/c2ccc(N3CCOCC3)cc2)cc1)N1CCOCC1 | inactive |
| COC(=O)C1CCc2sc(NC(=O)Cc3ccccc3)c(C(=O)Nc3ccc(Cl)cc3)c21 (stereo not given) | inactive |

| SMILES | Potency |
| --- | --- |
| Cn1cc(Cl)c(C(=O)Nc2cccc(Cl)c2Cl)n1 | inactive |
| O=C(Nc1cccc(-c2nc3ccccc3o2)c1)c1cc([N+](=O)[O-])ccc1N1CCOCC1 | inactive |
| S=C1Cc2ccccc2N1 | 0.631 µM (active) |
| O=S(=O)(c1ccc2nc(-c3ccco3)c(-c3ccco3)nc2c1)N1CCOCC1 | 4.47 µM (active) |
| NCCc1ccc(O)c(O)c1 | inactive |
| CC1CCc2c(sc(NC(=O)Cc3ccccc3)c2C(=O)Nc2ccc(Cl)cc2)C1 (stereo not given) | inactive |
| Nc1cc(-c2ccccc2)c[nH]c1=O | 8.91 µM (active) |
| CCOC(=O)c1nn(-c2ccccc2)c(=O)c(C#N)c1C | inactive |
| CCOC(=O)c1nn(-c2ccc(F)cc2)c(=O)c2c(N)scc12 | 5.01 µM (active) |
| COc1ccc2oc(-c3ccc(NC(=O)c4ccc(N5CCOCC5)c([N+](=O)[O-])c4)cc3)nc2c1 | inactive |
| CC(C)Cn1c(O)c(/C=C2\C=NN=C2c2ccccc2)sc1=S | inactive |
| O=C(Nc1ccc(-c2nc3ccccc3o2)cc1)c1ccc(N2CCOCC2)c([N+](=O)[O-])c1 | 1.12 µM (active) |
| O=C(Nc1sc2c(c1C(=O)Nc1cccc(Cl)c1)CCCC2)c1cccs1 | 3.55 µM (active) |
| CN(C)c1ccc(-c2cc[nH]c(=O)c2N)cc1 | 1.58 µM (active) |
| CCc1ccc(S(=O)(=O)Nc2cc(SCC(=O)O)c(O)c3ccccc23)cc1 | 5.62 µM (active) |
| Cn1sc(NC(=O)c2ccccc2)nc1=O | inactive |
| O=C(O)CC1S/C(=N/N=C/c2ccc(-c3ccccc3[N+](=O)[O-])o2)NC1=O (stereo not given) | 11.2 µM (active) |
| Nc1nn(-c2ccccc2)c(=O)c2c(N)scc12 | 5.01 µM (active) |
| CCN(CC)c1ccc2oc(=O)c(C)nc2c1 | 10 µM (active) |
| CCN(c1ccccc1)S(=O)(=O)c1nnc(NC(=O)C(C)(C)C)s1 | inactive |
